# SMN2 splice up: qHTS Assay for Enhancers of SMN2 Splice Variant Expression | AID 1458, 2008 | actives 2.8% (n = 210,000) | HEK293 SMN2-luciferase splicing reporter, luminescence, 30-36 h | Potency, µM (top dose mostly 46.1 µM), for inactives: top-dose activity change, positive = activation, hits mostly activators; also: % of control where 0% means no effect; nearly all actives have a fitted effect of over 55% in size
#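 qHTS luciferase splicing reporter: luminescence rises when SMN2 exon 7 is included in transfected HEK293 cells. Compound exposure lasted 30-36 h at 37C, with 4.5 mM final sodium butyrate as control, followed by a ONE-Glo read.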
# Rab9 prom act: qHTS Assay for Rab9 Promoter Activators; Huh7 Rab9 promoter-luciferase reporter, luminescence, 24 h; Potency, µM (titrated, usually from 9.22 µM), without a hit: at the highest dose activation, negative = inhibition, hits mostly activators; actives 2.8% (n = 320,000); AID 485297, 2010; also: % of control where 0% means no effect; nearly all actives have a fitted effect of over 60% in size
#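 Huh7 cells stably carrying a Rab9 promoter-luciferase reporter, 1500 cells per well in OP-MEM I with 10% FBS, treated with compound 24 hours at 37C. Luciferase activity read by luminescence after 10 minutes with Amplite reagent.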
# NPC1 prom act: qHTS Assay for NPC1 Promoter Activators; Huh7 NPC1 promoter luciferase reporter, 24 h; Potency, µM (series often up to 9.22 µM), inactives show top-dose activation, usual class: activators; actives 2.4% (n = 320,000); AID 485313, 2010; also: % of control where 0% means no effect; nearly all actives have a fitted effect of over 60% in size
#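 Luciferase expression driven by the NPC1 promoter was measured in stably transfected Huh7 cells after a 24 h compound incubation, using a luciferase reagent and a luminescence read.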
# FLuc modulator: qHTS profiling assay for firefly luciferase inhibitor/activator using purifed enzyme and Km concentrations of substrates (counterscreen for miR-21 project); Luciferin 4-monooxygenase (Photinus pyralis), P08659; AID 588342, 2011; Potency, µM (doses to about 57.5 µM), for inactives: top-dose activity change, negative = inhibition, hits mostly inhibitors; purified FLuc, Km substrates, luminescence inhibition; actives 6.9% (n = 360,000);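 also: plate controls were vehicle for no effect and reference inhibitor for full effect; nearly all actives have a fitted effect of over 55% in size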
# Target sequence (P08659 whole entry, looked up): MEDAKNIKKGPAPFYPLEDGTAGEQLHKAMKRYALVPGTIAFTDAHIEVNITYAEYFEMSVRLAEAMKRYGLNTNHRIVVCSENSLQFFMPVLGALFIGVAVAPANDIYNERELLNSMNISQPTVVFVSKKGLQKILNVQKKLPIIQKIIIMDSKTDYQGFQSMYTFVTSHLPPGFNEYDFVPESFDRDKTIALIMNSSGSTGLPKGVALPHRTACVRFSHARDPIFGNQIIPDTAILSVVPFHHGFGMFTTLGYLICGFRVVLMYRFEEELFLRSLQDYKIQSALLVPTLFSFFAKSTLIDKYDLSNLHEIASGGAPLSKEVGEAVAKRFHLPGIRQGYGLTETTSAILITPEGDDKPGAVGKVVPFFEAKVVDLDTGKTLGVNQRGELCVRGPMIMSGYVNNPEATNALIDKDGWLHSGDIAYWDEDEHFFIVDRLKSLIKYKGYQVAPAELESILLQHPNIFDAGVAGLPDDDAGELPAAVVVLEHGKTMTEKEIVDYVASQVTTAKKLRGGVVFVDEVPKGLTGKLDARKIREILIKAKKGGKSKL
#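 Purified P. pyralis luciferase (10nM final) with 10uM D-luciferin and 10uM ATP (Km levels) in 50mM Tris acetate pH 7.5, 10mM Mg acetate, 0.01% Tween-20, 0.05% BSA; qHTS 6-point titration, ~60 µM downward; luminescence read.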
# Luc counter: Counterscreen for Luciferase (Kinase-Glo TM) Inhibition. actives 0.28% (n = 200,000). Potency, µM (highest dose often 38.3 µM), for the others: top-dose activity change, negative = inhibition, most hits filed as inhibitors. Kinase-Glo luciferase, ATP luminescence, 8 min. AID 1379, 2008. Luciferin 4-monooxygenase (Photuris pensylvanica), Q27757; also: % is scaled to controls: 0 for no effect and ±100 for the full control effect; nearly all actives have a fitted effect of over 60% in size
#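 Light output from Kinase-Glo luciferase with luciferin and 10 uM ATP in 50 mM imidazole pH 7.2, KCl, MgCl2, Tween 20, BSA; compound pin-delivered, 8-min ambient incubation, then luminescence read.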
# ELG1 genotoxic: qHTS screen for small molecules that induce genotoxicity in human embryonic kidney (HEK293T) cells expressing luciferase-tagged ELG1 | HEK293T ELG1-luciferase reporter, luminescence, 16 h | Potency, µM (top dose mostly 46 µM), without a hit: at the top dose activity change, positive = activation, actives largely listed as activators | actives 1.3% (n = 330,000) | AID 504466, 2011; also: % of control where 0% means no effect; nearly all actives have a fitted effect of over 60% in size
#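 Genotoxicity was scored as increased ELG1-luciferase reporter signal, measured by ONE-Glo luminescence (30 min, room temperature). Compound or vehicle exposure of the HEK293T reporter cells lasted 16 hr at 37°C.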
# * = called active by the depositor; ? = inconclusive; . = not tested or not shown. In the library only some 7.5% were active in any assay of this set; here they are far more common. Calls follow the shape of the dose curve; as a rule, active = well fitted curve in the direction sought with a large enough effect; inconclusive = small, poorly fitted or top-dose-only effect, or another doubt; inactive = no such curve, though single readings can be large; an effect the other way counts as inactive or inconclusive. Potency is read from the fitted curve at half-maximal effect.
SMILES,SMN2 splice up,Rab9 prom act,NPC1 prom act,FLuc modulator,Luc counter,ELG1 genotoxic
CCCSCCCNC(=O)C1CCN(c2nc3ccccc3nc2C(F)(F)F)CC1,.,.,.,-15%,.,.
O=C(NC1CCCCC1)c1ccc2c(c1)N(Cc1ccccc1Cl)C(=O)c1ccccc1S2,.,.,.,-7%,.,.
CNc1oc(-c2ccc(Cl)cc2)nc1C#N,13%,?,?,11µM*,-7%,?
CCOC(=O)c1[nH]c(C)c(C(=O)/C=C/c2ccc(C(=O)O)cc2)c1C,.,-3%,6%,13µM*,.,22%
Clc1nc2ccccc2cc1/C=N/Nc1nc2ccccc2[nH]1,7.9µM*,2.5µM*,3.5µM*,0.19µM*,?,?
Cc1nnc(SCC(=O)Nc2nnc(-c3ccccc3)o2)s1,.,2%,2%,19µM*,.,6%
Cc1cc(NC(=O)c2ccc3nc(C)sc3c2)no1,4µM*,1.8µM*,0.89µM*,?,-2%,9.2µM*
Cc1ccccc1CNC(=O)c1ccc2[nH]c(C)c(C)c2c1,.,.,.,-16%,.,.
O=c1[nH]c2ccccc2nc1Cc1ccccc1,2%,5%,1%,0%,-2%,0%
Cc1ccc(COc2ccc(Br)cc2/C=N/O)cc1,10%,?,?,13µM*,-4%,?
CC(=O)Nc1ccc(NC(=O)CN2C(=O)CC(c3ccco3)Sc3ccccc32)cc1 (stereo unspecified),-6%,.,.,?,.,.
CCOc1ccc2nc(N3CCN(C(=O)c4ccc5c(c4)CCCC5)CC3)sc2c1,.,.,.,-14%,.,.
COc1ccc(-c2nc(SCC(=O)NCCc3ccccc3)n[nH]2)cc1,.,.,.,17µM*,.,.
O=C(NC1CCCCC1)c1ccc(CSc2nc3cccnc3n2Cc2ccccc2F)cc1,.,.,.,-16%,.,.
Cc1ccccc1/C(N)=N/OC(=O)/C=C/c1ccccc1,?,?,25%,?,-9%,?
COc1cc(CO)ccc1OCc1ccc(Cl)nc1,.,3.2µM*,2.5µM*,12µM*,.,16µM*
O=C(C#Cc1ccccc1)Nc1cccc(F)c1,.,0%,-9%,4.3µM*,.,-1%
COc1ccccc1/C=C/C=N/NC(=O)c1cnccn1,.,23%,14%,?,-2%,13%
O=C(N/N=C/c1ccc(F)cc1)c1cc(-c2ccco2)nc2ccccc12,6%,-4%,-18%,3µM*,-4%,1%
O=C(CN1C(=O)CCC1=O)Nc1nc(-c2nc3ccccc3s2)cs1,13µM*,2.8µM*,?,11µM*,0%,?
CN=c1scc(-c2ccc(OC)cc2)n1/N=C(\C)c1cccnc1,-21%,1%,14%,12µM*,3%,-2%
CCOC(=O)N1CCN(C(=O)c2cc(COc3cccc(C(C)=O)c3)on2)CC1,.,?,23%,?,.,13%
O=C(c1ccc(C(=O)N2CCCc3ccccc32)s1)N1CCCc2ccccc21,-38%,0%,-1%,-1%,0%,-9%
c1ccc(OCc2nnc(-c3ccccc3)o2)cc1,13µM*,4µM*,?,17µM*,0%,?
COc1ccc(C(=O)Oc2c(Sc3ccc(Cl)cc3)c(C)nn2C(C)(C)C)cc1OC,-1%,.,.,2%,.,.
SMILES,SMN2 splice up,Rab9 prom act,NPC1 prom act,FLuc modulator,Luc counter,ELG1 genotoxic
CCc1ccccc1NC(=O)C1CCCN(c2nnc(-n3c(C)ccc3C)s2)C1 (stereo unspecified),-6%,.,.,-3%,.,.
O=C(N/N=C/c1ccc([N+](=O)[O-])o1)c1ccc(NS(=O)(=O)c2cccs2)cc1,.,2%,-2%,?,.,-11%
C=CCNC(=S)NC(=O)c1ccc(C)c(Br)c1,14µM*,?,20%,17µM*,-3%,?
COc1ccc(C(=O)Nc2nnc(-c3ccco3)s2)cc1,1.4µM*,0.32µM*,0.45µM*,0.48µM*,-21%,?
COc1ccccc1NC(=O)c1ccc2[nH]c(C)c(C)c2c1,.,2.8µM*,?,12µM*,.,?
Cc1ccc(NC(=O)/C=C/c2cccc([N+](=O)[O-])c2)nc1,11%,19%,1%,-1%,5%,16%
Cc1nc(NC(=O)c2ccccc2)sc1-c1csc(NCc2ccco2)n1,-11%,-1%,2%,13µM*,-8%,-1%
COc1ccc(CCNC(=O)c2ccccc2)cc1,.,27%,26%,?,.,8%
COC(=O)c1sc(-c2cccs2)cc1N,.,27%,?,12µM*,.,?
Cc1csc(NC(=O)c2nc3nccc(C)n3n2)n1,14%,?,?,?,-5%,?
CCN(Cc1ccccc1)Cc1c(O)ccc2c(=O)c(-c3ccccc3OC)c(C(F)(F)F)oc12,-7%,.,.,-6%,.,.
COc1ccc(-c2noc(CCC(=O)N3CCN(c4ccccc4F)CC3)n2)cc1,.,.,.,.,.,-1%
Nc1c(-c2ccc(Cl)cc2)cnc2c(-c3ccc(F)cc3)cnn12,.,0.5µM*,0.56µM*,1.5µM*,.,7.3µM*
O=C(COC(=O)c1cc2ccccc2o1)c1ccccc1,-7%,-2%,-2%,6µM*,-8%,?
N#Cc1cccc(NC(=O)CSc2nnc(-c3n[nH]c4ccccc34)o2)c1,13µM*,?,?,-15%,2%,20%
CCc1cc(=S)n2c([nH]c3ccccc32)c1C#N,.,-8%,0%,24µM*,.,-17%
Cn1ccnc1SCC(=O)Nc1ccccc1,6%,-1%,1%,-15%,-4%,2%
CCn1c(COc2cccc(C)c2)nc2ccccc21,-9%,-3%,0%,?,-7%,-1%
O=C(NC(=S)Nc1ccccn1)c1cncc(Br)c1,-25%,?,?,15µM*,-2%,11%
CCc1nnc(NC(=O)c2cc3ccccc3oc2=O)s1,-4%,-4%,-1%,-18%,-8%,?

# From PubChem
